Results as given in paper PMC5540273 (PLoS ONE, 2017).
Where two headings read alike, the source gives them in different places.

Assays:
CAMK4 = conditions: concentration: 1 μM, replicates: in singlicate; n = 1
CAMKK1 = conditions: concentration: 1 μM, replicates: in singlicate; n = 1
CAMKK2 = conditions: concentration: 1 μM, replicates: in singlicate; n = 1
CASK = conditions: concentration: 1 μM, replicates: in singlicate; n = 1
CDC2L1 = tested on: T1, CDC2L1; conditions: concentration: 1 μM, replicates: in singlicate; n = 1
T1 construct: gene CDK11B

CDC2L2 = conditions: concentration: 1 μM, replicates: in singlicate; n = 1
CDC2L5 = tested on: T2, CDC2L5; conditions: n = 1
T2 construct: gene CDK13

CDK11 = tested on: T3, CDK11; conditions: concentration: 1 μM, replicates: in singlicate; n = 1
T3 construct: gene CDK19

CDK2 = conditions: concentration: 1 μM, replicates: in singlicate; n = 1
CDK3 = conditions: concentration: 1 μM, replicates: in singlicate; n = 1
[1] = concentration: 1 μM, replicates: in singlicate
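Note: KINOMEscan kinase panel screen.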

SMILES | %Inh (CAMK4) | %Inh (CAMKK1) | %Inh (CAMKK2) | %Inh (CASK) | %Inh (CDC2L1) | %Inh (CDC2L2) | %Inh (CDC2L5; [1]) | %Inh (CDK11) | %Inh (CDK2) | %Inh (CDK3) | %Inh (CDC2L5; 1 µM)
CC(=O)c1c(C)c2cnc(Nc3ccc(N4CCNCC4)cn3)nc2n(C2CCCC2)c1=O | 0% | 0% | 0% | 0% | 0% | 3% | 0% | 0% | 0% | 8% | –
Cc1cnc(N)c(/C=C/c2cncc(C(=O)NCCc3ccc(Cl)cc3Cl)c2)c1.Cl [GSK190937] | 0% | 7% | 20% | 7% | 0% | 17% | 0% | 92.8% | 0% | 6% | –
COc1ccc(CSc2nnc(-c3ccc4c(c3)CCO4)o2)cc1 | 0% | 1% | 15% | 0% | 0% | 0% | 90% | 0% | 0% | 0% | –
COc1nccc(-c2c(-c3ccc(F)cc3)ncn2CCCN2CCOCC2)n1 [SB-282852] | 17% | 10% | 3% | 8% | 0% | 0% | 28% | 3% | 0% | 6% | –
CS(=O)(=O)CCNCc1nc(-c2ccc3ncnc(Nc4ccc5c(cnn5Cc5ccccc5)c4)c3c2)cs1.Cl.Cl [GW569716] | 0% | 4% | 1% | 0% | 0% | 0% | 0% | 0% | 0% | 1% | –
COc1ccc(-c2coc3ccc(-c4nnc(C)o4)cc23)cc1 | 13% | 0% | 16% | 0% | 0% | 0% | 21% | 0% | 0% | 0% | –
FC(F)(F)c1ccccc1-c1cc(-c2c[nH]nc2-c2ccccn2)ccn1 [GW679396] | 0% | 5% | 21% | 17% | 0% | 0% | 0% | 0% | 0% | 0% | –
Fc1ccc(-c2nc[nH]c2-c2ccncc2)cc1 [SB-217360] | 0% | 0% | 1% | 13% | 0% | 0% | 0% | 0% | 0% | 0% | –
CCn1c(-c2c(N)noc2C)nc2cnccc21 [SB-737856] | 0% | 13% | 0% | 0% | 0% | 8% | 98.8% | 7% | 0% | 0% | –
CNC(=O)c1ccc(C)c(-n2c(C)cc(OCc3ccc(F)cc3F)c(Br)c2=O)c1 | 0% | 0% | 1% | 0% | 0% | 0% | 0% | 57% | 0% | 15% | –
Nc1nccc(-c2c(-c3ccc(F)cc3)ncn2C2CCN(Cc3ccccc3)CC2)n1 [SB-219980] | 13% | 2% | 0% | 0% | 7% | 38% | 0% | 1% | 0% | 0% | –
COc1ccc(CSc2nnc(-c3ccc4nccn4c3)o2)cc1C(F)(F)F | 0% | 0% | 0% | 15% | 4% | 5% | 50% | 40% | 0% | 4% | –
COc1cccc(C2=C(Nc3cc(Cl)c(O)c(Cl)c3)C(=O)NC2=O)c1 [SB-390767] | 0% | 11% | 0% | 32% | 0% | 0% | 0% | 0% | 0% | 18% | –
CN1c2ccc(-c3ccc(C(N)=O)cc3)cc2-c2[nH]ncc2S1(=O)=O | 16% | 100% | 21% | 1% | 0% | 0% | 2% | 0% | 0% | 0% | –
Cc1ccc(NC(=O)Nc2ccc(Cl)cc2)cc1-c1ccc(C(=O)Nc2ccncc2)cc1 [GSK1398472] | 0% | 0% | 0% | 21% | 0% | 13% | 0% | 8% | 0% | 8% | –
Cl.Cl.Cl.N#Cc1ccc(CCNc2nccc(-c3cccc(CN4CCNCC4)c3)n2)cc1 [GSK2137462] | 1% | 35% | 22% | 0% | 0% | 6% | 0% | 0% | 0% | 0% | –
COC(=O)c1cccc(NC(=O)NC2CCN(c3ccnc(Nc4ccc(F)cc4)n3)C2)c1 (stereo not drawn) [GSK1379725] | 0% | 0% | 0% | 25% | 0% | 0% | 0% | 68% | 0% | 4% | –
CS(=O)(=O)CCNCc1nc(-c2ccc3ncnc(Nc4ccc(OCc5ccccc5)c(Cl)c4)c3c2)cs1.Cl [GW582764] | 0% | 0% | 7% | 5% | 0% | 0% | 0% | 0% | 0% | 1% | –

SMILES | %Inh (CAMK4) | %Inh (CAMKK1) | %Inh (CAMKK2) | %Inh (CASK) | %Inh (CDC2L1) | %Inh (CDC2L2) | %Inh (CDC2L5; [1]) | %Inh (CDK11) | %Inh (CDK2) | %Inh (CDK3) | %Inh (CDC2L5; 1 µM)
COc1ccc(Nc2nccc(N3CCC(NC(=O)C(C)c4ccc(Cl)cc4)CC3)n2)cc1 (stereo not drawn) [GSK1379812] | 0% | 0% | 31% | 3% | 0% | 10% | 0% | 63% | 0% | 0% | –
Fc1ccc(-c2nn3cccc(F)c3c2-c2ccncc2)cc1 [GW475620] | 19% | 0% | 5% | 4% | 0% | 0% | 0% | 10% | 7% | 0% | –
COc1ccc2cc(-c3nc(-c4ccccc4C(C)C)[nH]c3-c3ccncc3)ccc2c1 [SB-660566] | 7% | 8% | 0% | 7% | 0% | 2% | 0% | 33% | 0% | 13% | –
NS(=O)(=O)c1cccc(N/C=C2\C(=O)Nc3ccc(S(=O)(=O)Cc4c(Cl)cccc4Cl)cc32)c1 [GSK398099] | 0% | 72% | 60% | 27% | 0% | 9% | 0% | 0% | 0% | 24% | –
COC(=O)c1cccc(NC(=O)NC2CCN(c3ccnc(Nc4ccc(OC)cc4)n3)C2)c1 (stereo not drawn) [GSK1379746] | 0% | 0% | 0% | 2% | 0% | 32% | 0% | 76% | 5% | 9% | –
CNc1cc(-c2ccc3c(N)n[nH]c3c2)nc(N)n1 [GSK2224810] | 0% | 5% | 11% | 6% | 3% | 30% | 0% | 8% | 0% | 9% | –
O=c1cc(N2CCOCC2)nc2n(Cc3cccc(Cl)c3Cl)c3ccccc3n12 [GSK2299009] | 9% | 27% | 29% | 10% | 0% | 11% | 0% | 94.4% | 0% | 29% | –
CNCc1ccc2nc(NC(=O)c3ccc(C(C)(C)C)cc3)cn2c1 | 6% | 0% | 12% | 18% | 16% | 4% | 33% | 4% | 0% | 7% | –
Cc1c(Cn2c3ccccc3n3c(=O)cc(N4CCOCC4)nc23)cccc1C(F)(F)F [GSK2306394] | 8% | 69% | 5% | 0% | 100% | 0% | 0% | 0% | 0% | 0% | –
CS(=O)(=O)Cc1ccc(Nc2nccc(-c3c(-c4cccc(NC(=O)C5CCCCC5)c4)nn4ncccc34)n2)cc1 [GSK350559] | 0% | 0% | 0% | 34% | 0% | 27% | – | 0% | 0% | 0% | 30%
COc1cccc(NC(=O)Nc2ccc(C)c(-c3ccc(C(=O)Nc4ccncc4)cc3)c2)c1 [GSK1398474] | 10% | 0% | 19% | 0% | 0% | 15% | 0% | 0% | 24% | 0% | –
Cc1ccccc1Cn1ccn2c(=O)cc(N3CCOCC3)nc12 [GSK2269905] | 0% | 9% | 31% | 15% | 0% | 0% | 0% | 0% | 0% | 12% | –
Cc1cccc2c(-c3ccncn3)c(-c3ccc(F)cc3)nn12 [GW515532] | 0% | 0% | 0% | 0% | 0% | 3% | 0% | 0% | 0% | 3% | –
COc1cc2ncnc(Nc3cccc(Br)c3)c2cc1OC.Cl [GI230329] | 0% | 20% | 16% | 18% | 0% | 14% | 0% | 0% | 0% | 6% | –
COc1ccc(CSc2nnc(-c3ccc4ncsc4c3)o2)cc1C(F)(F)F | 0% | 0% | 0% | 10% | 0% | 0% | 35% | 37% | 1% | 0% | –
Nc1cccc(-c2ccc3c(N)n[nH]c3c2)n1 [GSK2192730] | 0% | 27% | 22% | 14% | 0% | 22% | 0% | 3% | 0% | 7% | –
Cn1cncc1-c1cc2c(Nc3ccc(OCc4ccccc4)cc3)ncnc2cn1 [GW281179] | 0% | 3% | 32% | 20% | 0% | 17% | 0% | 47% | 0% | 7% | –
Cc1ccc(-c2nc(Nc3ccncc3)c3ccccc3n2)s1 [GSK189015] | 26% | 0% | 7% | 0% | 0% | 17% | 0% | 9% | 24% | 0% | –
